Screening results as filed in PubChem.
Sm TGR block: qHTS Assay for the Inhibitors of Schistosoma Mansoni Peroxiredoxins. purified TGR, DTNB reduction, TNB absorbance 405 nm. 3% of 360,000 active. AID 485364, 2010. Potency, µM (doses to about 114 µM), hits mostly inhibitors. Schistosoma mansoni thioredoxin glutathione reductase (TGR), Q962Y6; active = well fitted inhibition curve with a large enough effect; inconclusive = small, poorly fitted or top-dose-only effect; inactive = no such curve, though single readings can be large or run the other way; also: nearly all actives have a fitted effect of over 60% in size
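Kinetic colorimetric format: TGR-catalysed, NADPH-driven DTNB reduction monitored via TNB absorbance. Enzyme dispensed at 20 nM; compound exposure 15 min at room temperature before reaction start.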
FMDV inh: High Throughput Screening for Foot and Mouth Disease Virus Antivirals. 1.2% of 410,000 active. Potency, µM (doses to about 57.9 µM), usual class: inhibitors. FMDV antiviral cell-based qHTS; calls by dose curve; tested in HEK293T cells; also: read-out not given here; nearly all actives have a fitted effect of over 45% in size
Shiga inhibitor: A qHTS for Small Molecule Inhibitors of Shiga Toxin; Vero cells, Shiga toxin protein synthesis inhibition reporter; inhibition, % at 38.7 µM; 9.2% of 290,000 active; in the data active = inhibition mostly above about 28%, no sharp cut-off; inactive = mostly below about 43%
Cycloheximide cs: Cycloheximide Counterscreen for Small Molecule Inhibitors of Shiga Toxin | cell reporter, cycloheximide protein synthesis inhibition counterscreen | AID 2314, 2010 | 12% of 300,000 active | max response, %; in the data active = max response mostly above about 13%, no sharp cut-off; inactive = mostly below about 14%; also: read at 38.3 µM for the half of the compounds with a filed dose
Of the large screens only hits and unclear results are named; the others gave an inactive call. Rows were chosen to be rich in hits. Some 12% of all compounds tested hit in one or more screens of this group.

CCc1noc(C)c1C(=O)NC1CCCc2c1cnn2-c1cc(C)cc(C)c1 (stereo not given)	Cycloheximide cs 34
Cc1cccc(NC(=O)Nc2nnc(N(C)C3CCCCC3)s2)c1C	none (no result: Shiga inhibitor, Cycloheximide cs)
CC1=C(/C=C/C(C)=C/C=C/C(C)=C/C(=O)O)C(C)(C)CCC1	Sm TGR block 35.5µM, FMDV inh inconclusive
Cc1ccc(/C=N/NC(=O)C2(C)CC2(Br)Br)cc1 (stereo not given)	Cycloheximide cs 13
COc1cccc(NC(=O)COC(=O)c2ccccc2F)c1	none
COc1ccc2c(c1)CCc1c(C(=O)Nc3ccc(F)c(Cl)c3)noc1-2	none (no result: Shiga inhibitor, Cycloheximide cs)
O=C(Cc1ccc(Cl)c(Cl)c1)NC1CCCCCC1	Shiga inhibitor 78.7, Cycloheximide cs 11.9
CCOc1ccc(-c2nc(CS(=O)(=O)CC(=O)NCc3ccc(F)cc3)c(C)o2)cc1	Shiga inhibitor 20, Cycloheximide cs 12
CC(=O)c1ccc(NC2=C(N3CCOCC3)C(=O)c3ccccc3C2=O)cc1	none (no result: FMDV inh)
COc1ccc(C)cc1NC(=O)c1cc2c(s1)-c1ccccc1SC2	none (no result: Shiga inhibitor, Cycloheximide cs)
O=C(/C=C\c1ccc(-c2ccccc2)o1)c1ccccc1	Sm TGR block 11µM, Shiga inhibitor 110, Cycloheximide cs 42
CCCCOc1ncnc2c1[nH]c1ccccc12	FMDV inh inconclusive, Shiga inhibitor 37.2, Cycloheximide cs 21.6
Cc1cc(C)n2c(SCc3ccc(Br)cc3)nnc2n1	Cycloheximide cs 11.2
Cc1c(C)c2ccc(OCc3ccc(C(=O)O)o3)c(C)c2oc1=O	FMDV inh 18µM, Shiga inhibitor 58, Cycloheximide cs 32
O=C(Oc1ccc(OC(=O)N2CCCCC2)cc1)N1CCCCC1	none (no result: FMDV inh)
O=C(Cn1nc2c(cc1=O)CCCC2)NCc1ccccc1Cl	none (no result: Shiga inhibitor, Cycloheximide cs)
C=C(C(=O)c1ccccc1)C(C)CC(=O)c1ccccc1 (stereo not given)	FMDV inh 28µM
Nc1ccc(Cl)c(-c2nc3ncccc3o2)c1	Shiga inhibitor 59, Cycloheximide cs 43
C#C[C@]1(O)CC[C@H]2[C@H]3CCc4cc(O)ccc4[C@@H]3CC[C@@]21C	none (no result: Sm TGR block, FMDV inh)
Cc1cccc(C)c1-n1nnnc1C(CCc1ccccc1)N1CCC(n2c(=O)[nH]c3ccccc32)CC1 (stereo not given)	FMDV inh 10µM (no result: Sm TGR block, Shiga inhibitor, Cycloheximide cs)
CC(C)(C)NC(=S)NNC(=O)c1ccccc1Cl	none
CCCCOc1ncnc2c1[nH]c1ccc(F)cc12	Shiga inhibitor 50.0, Cycloheximide cs 33.6 (no result: FMDV inh)
COc1cccc(Cc2nc3ccccc3nc2SCC(=O)NCCc2ccccc2)c1	FMDV inh inconclusive (no result: Shiga inhibitor, Cycloheximide cs)
COC(=O)CC1C(=O)NCCN1C(=O)CN1Cc2ccccc2OC(c2ccccc2)C1 (stereo not given)	none (no result: Sm TGR block, Shiga inhibitor, Cycloheximide cs)
Cc1cccc(C(=O)Nc2sc3c(c2C(=O)O)CCCC3)c1	Shiga inhibitor 93, Cycloheximide cs 47
CC(CN1CCCCC1)OC(=O)c1cccc(F)c1 (stereo not given)	Shiga inhibitor 28, Cycloheximide cs 18
CN(C)c1ccc(CNn2cnnc2SCc2ccccc2F)cc1	Shiga inhibitor 37, Cycloheximide cs 25
Cc1[nH]c2ccccc2c1C(=O)C(=O)NCCc1c[nH]c2ccccc12	none
Cc1cc(/C(N)=N/OC(=O)Nc2cccc(C(F)(F)F)c2)no1	none
Cc1ccc(C)c(-c2nnc(NC(=O)C3=COCCO3)o2)c1	none (no result: Shiga inhibitor, Cycloheximide cs)
O=C(Oc1ccc(/C=N/Nc2ccccc2)cc1)c1ccccc1	Shiga inhibitor 75, Cycloheximide cs 22
C/C(=N\Nc1ccc(Cl)c(C(=O)O)c1)c1ccc(N2CCOCC2)cc1	Sm TGR block inconclusive, Shiga inhibitor 156, Cycloheximide cs 118
Cc1ccc(S(=O)(=O)N(C(=O)c2ccncc2)c2ccc(OC(=O)c3ccncc3)c3ccccc23)c(C)c1	Sm TGR block 17.8µM, FMDV inh inconclusive
COc1ccc2c(c1)cc1c(=O)n(CC(=O)NCc3ccco3)nc(C)n12	none (no result: Shiga inhibitor, Cycloheximide cs)
Cc1nnnn1/C(=C\c1ccccc1)C(=O)OCC(=O)N(C)C1CCS(=O)(=O)C1 (stereo not given)	none
CCOc1ccc(-c2cccc(NS(=O)(=O)c3c(C)cc(C)cc3C)c2)nn1	none (no result: Shiga inhibitor, Cycloheximide cs)
COc1ccc2c(CNCc3ccco3)c(C(=O)O)n(Cc3cccc(F)c3)c2c1	none (no result: Shiga inhibitor, Cycloheximide cs)
CCOC(=O)c1cccc(N/C=C/C(=O)c2ccc(OC)c(OC)c2)c1	Shiga inhibitor 98, Cycloheximide cs 27
CC1(C)OC(=O)C(=NNc2ccc(Br)cc2)C(=O)O1	Shiga inhibitor 115, Cycloheximide cs 31
CSc1ccc(C(=O)C2CCCN(C(=O)c3nn(C)c(=O)c4ccccc34)C2)cc1 (stereo not given)	Sm TGR block 14µM, FMDV inh inconclusive
CCc1sc(C(=O)Nc2nc(C)cs2)cc1C	Shiga inhibitor 76, Cycloheximide cs 26
CCCS(=O)(=O)N1CC(=O)N(c2ccc(C)c(Cl)c2)C(C)(C(=O)NC2CCCCCC2)C1 (stereo not given)	none (no result: Shiga inhibitor, Cycloheximide cs)
O=C(NCc1ccccn1)Nc1ccccc1Cl	Shiga inhibitor 32, Cycloheximide cs 25
COc1cc(/C=C(\C#N)c2nc3ccccc3[nH]2)cc(Br)c1OCc1ccccc1	FMDV inh inconclusive, Cycloheximide cs 12
c1cncc(-c2nnc(SCc3cccc4ccccc34)o2)c1	none
Cc1cc(Cl)c2oc(C(=O)NCCN3CCCCC3CO)c(C)c2c1 (stereo not given)	Cycloheximide cs 14.8
COc1cccc(CN2C(=O)NC(C)(C3CCN(Cc4cccc(O)c4)CC3)C2=O)c1OC (stereo not given)	none (no result: Sm TGR block, Shiga inhibitor, Cycloheximide cs)
COc1ccc(C(=O)/C=C/c2cccs2)c(OC(=O)c2cccc([N+](=O)[O-])c2)c1	Shiga inhibitor 131.7, Cycloheximide cs 59.7
Cc1ccc(C)c(CN2C(=O)c3ccccc3S(=O)c3ccc(C(=O)N(C)Cc4ccccc4)cc32)c1 (stereo not given)	none (no result: Shiga inhibitor, Cycloheximide cs)
O=C(NCc1nnc(SCc2ccc(F)cc2)n1-c1ccccc1)C12CC3CC(CC(C3)C1)C2	FMDV inh 40µM
COc1ccc(OC)c(-c2nc(CN3CCN(C(=O)c4ccco4)CC3)c(C)o2)c1	Sm TGR block inconclusive
CC(=O)Nc1cc(C(=O)NCc2ccc(F)cc2)ccc1Sc1ccc(C)cc1	none (no result: Shiga inhibitor, Cycloheximide cs)
COc1cccc(Oc2coc3cc(OC(=O)N4CCOCC4)ccc3c2=O)c1	none (no result: Sm TGR block)
CC(=O)c1c(C)[nH]c(C(=O)NCCc2c[nH]c3ccccc23)c1C	Shiga inhibitor 41, Cycloheximide cs 39
COc1ccc(N/C(=C/[N+](=O)[O-])SC)cc1	Sm TGR block inconclusive
Nc1ccc2c(c1)C(=O)c1ccccc1-2	none (no result: Sm TGR block, Shiga inhibitor, Cycloheximide cs)
CCc1ccc(N(CC(=O)NC2CC2)S(=O)(=O)c2ccc(C)cc2)cc1	Sm TGR block 40µM, FMDV inh inconclusive
CC(=O)C1=C(c2ccccc2)NC(=O)NC1c1ccc2c(c1)OCO2 (stereo not given)	none (no result: Shiga inhibitor)
COc1ccc(CCNC(=O)Cn2cc(S(=O)(=O)Cc3ccc(F)cc3)c3ccccc32)cc1OC	none (no result: Shiga inhibitor, Cycloheximide cs)
COc1cc(C(=O)N/N=C(\C)c2ccc(NC(=O)Cc3ccccc3)cc2)ccc1O	Shiga inhibitor 45.1, Cycloheximide cs 39.2
O=C(NC(=S)Nc1ccc2ncccc2c1)c1ccccc1	Shiga inhibitor 75, Cycloheximide cs 52
C=CCNC(=S)NNC(=O)c1ccco1	none (no result: Sm TGR block)
COc1cc(/C=C/c2nc3ccccc3c(=O)[nH]2)ccc1OC(F)F	Cycloheximide cs 29.4
CC(=O)Nc1ccc(S(=O)(=O)Nc2cccc(-c3csc(C)n3)c2)cc1	none
CCc1ccc(C(=O)c2cn(CC(=O)Nc3cc(OC)ccc3OC)c3ccc(Cl)cc3c2=O)cc1	none (no result: Shiga inhibitor, Cycloheximide cs)
Cc1nn(-c2ccccc2)c(C)c1C(=O)OCC(N)=O	none
Cc1noc(C(=O)Nc2cccnc2Cl)c1Cl	none
